# Assay results as given in PubChem BioAssay (EPA / NIEHS).
# Results filed as inconclusive are left out. Activity calls are given as the source filed them. The calls were made as follows: active = hit-call score of the fitted dose curve at least 0.9, where 1 is the maximum; inconclusive = response in the unintended direction; inactive = score below 0.9.
# How the values were obtained:
# [1] = TOX21_p53_BLA_p2_viability: Viability Assessment in the Tox21 HCT-116 p53 Agonism Beta-lactamase Assay, Phase 2 (AID 2283591);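 also: compound exposure lasted 16 h at 37 °C; actives lower the ATP signal meaning cytotoxicity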
# Summary of the method: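 HCT-116 p53-bla cells (4000/well) rested 5 h at 37C, then received compounds in DMSO (217-fold dilution) for 16 h at 37C, 5% CO2. After the CCF4 read, CellTiter-Glo was added; ATP luminescence was read after 30 min at room temperature.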
# [2] = target: Cellular tumor antigen p53 (Homo sapiens) (UniProt P04637); test: TOX21_p53_BLA_p2_ratio: Tox21 HCT-116 p53 Agonism Beta-lactamase Assay, Ratio, Phase 2 (AID 2283592)
# Chain of Cellular tumor antigen p53 (Homo sapiens) (P04637 whole entry, looked up): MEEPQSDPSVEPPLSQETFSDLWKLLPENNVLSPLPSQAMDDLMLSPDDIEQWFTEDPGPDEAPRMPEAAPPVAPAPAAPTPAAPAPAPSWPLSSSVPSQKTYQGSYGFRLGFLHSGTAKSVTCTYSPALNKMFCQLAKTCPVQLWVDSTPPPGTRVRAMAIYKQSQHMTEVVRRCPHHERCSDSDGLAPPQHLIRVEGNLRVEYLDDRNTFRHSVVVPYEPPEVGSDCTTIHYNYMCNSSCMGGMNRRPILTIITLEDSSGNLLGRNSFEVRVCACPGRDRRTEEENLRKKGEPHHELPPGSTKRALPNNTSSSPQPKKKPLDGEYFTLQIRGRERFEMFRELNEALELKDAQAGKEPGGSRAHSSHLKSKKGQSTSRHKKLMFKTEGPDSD
# Summary of the method: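 Ratio endpoint: beta-lactamase cleavage of CCF4-AM, blue (460 nm) over green (530 nm). HCT116 reporter line; 16 h treatment, 37C; substrate 2 h RT.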
# [3] = TOX21_p53_BLA_p3_viability: Viability Assessment in the Tox21 HCT-116 p53 Agonism Beta-lactamase Assay, Phase 3 (AID 2283593);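 also: cells exposed to compound for 16 h before reading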
# Summary of the method: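 HCT-116 cells (4000/well) rested 5 h at 37C, then got DMSO compounds by pin tool (217-fold dilution) for 16 h at 37C, 5% CO2. After the bla read, CellTiter-Glo was added and luminescence read at 30 min, room temperature.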
# [4] = TOX21_p53_BLA_p4_viability: Viability Assessment in the Tox21 HCT-116 p53 Agonism Beta-lactamase Assay, Phase 4 (AID 2283597);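 also: hits lower the luminescence signal meaning cytotoxicity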
# Summary of the method: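 Cytotoxicity was inferred from loss of CellTiter-Glo luminescence. HCT116 cells had been dosed with compounds after 5 h plating, incubated 16 h at 37C and 5% CO2, and exposed to the CCF4-AM substrate for 2 h.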
# [5] = TOX21_p53_BLA_p5_viability: Viability Assessment in the Tox21 HCT-116 p53 Agonism Beta-lactamase Assay, Phase 5 (AID 2283600)
# Summary of the method: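 Luciferase-coupled ATP quantitation of cells treated for 16 h (37C, 5% CO2) with test chemicals delivered in DMSO via a 217-fold dilution; 4000 cells/well; reagent incubated 30 min at room temperature before luminescence reading.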
# [6] = ACEA_ER_AUC_viability: ACEA Biosciences xCELLigence Real-Time Cell Analysis on Estrogen Receptor Agonism for Viability (AID 2283782);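 also: hit means loss of impedance signal meaning reduced cell growth or viability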
# Summary of the method: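 Continuous-exposure impedance cell analysis uses T-47D cells in charcoal-stripped serum, eight 1:4 dilutions topping at 100 uM final, biological duplicate. Area under the growth curve at 80 h is fitted against DMSO baseline.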
# [7] = target: Cellular tumor antigen p53 (Homo sapiens) (UniProt P04637); test: TOX21_p53_BLA_p4_ratio: Tox21 HCT-116 p53 Agonism Beta-lactamase Assay, Ratio, Phase 4 (AID 2283601)
# Summary of the method: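 HCT116 cells carrying an inducible beta-lactamase reporter were plated at 4000 cells/well, rested 5 h, then exposed to compounds in DMSO (217-fold dilution) for 16 h at 37C. CCF4-AM substrate was loaded 2 h at room temperature; 460/530 nm emission ratio scored gain-of-signal versus DMSO.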
# [8] = target: Cellular tumor antigen p53 (Homo sapiens) (UniProt P04637); test: TOX21_p53_BLA_p5_ratio: Tox21 HCT-116 p53 Agonism Beta-lactamase Assay, Ratio, Phase 5 (AID 2283599)
# Summary of the method: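 HCT-116 cells carrying a p53-inducible beta-lactamase reporter were seeded at 4000 cells/well and dosed after 5 h with compound in DMSO (217-fold dilution). After 16 h at 37C, CCF4-AM substrate was added for 2 h, and the 460/530 nm emission ratio was scored as gain-of-signal versus DMSO.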
SMILES,outcome [1],outcome [2],outcome [3],outcome [4],outcome [5],outcome [6],AC50 [4],outcome [7],outcome [8]
C=C(C)C(=O)OCCNC(C)(C)C,inactive,inactive,inactive,inactive,inactive,inactive,–,–,–
CNCCC=C1c2ccccc2CCc2ccccc21,inactive,inactive,inactive,–,inactive,–,35.8 µM (active),inactive,–
CCN1CCN(c2cc(-c3ccc(F)cc3)c3c(n2)CCCCCC3)CC1,inactive,inactive,inactive,inactive,inactive,–,–,inactive,–
CCN1CCN(c2cc3c(cc2F)c(=O)c(C(=O)O)cn3C2CC2)CC1,inactive,inactive,inactive,–,inactive,–,–,–,inactive
CC12CCC(C(=O)C1=O)C2(C)C (stereo not drawn),inactive,inactive,inactive,–,inactive,–,–,–,inactive
CCC(=O)c1ccc2c(c1)N(CCCN1CCN(CCO)CC1)c1ccccc1S2,inactive,inactive,inactive,–,inactive,–,33.3 µM (active),inactive,–
CO[Si](OC)(OC)OC,inactive,inactive,inactive,–,–,–,–,–,inactive
CC(C(=O)O)c1ccc(C(=O)c2ccccc2)s1 (stereo not drawn),inactive,inactive,inactive,inactive,inactive,–,–,inactive,–
CCN(CC)S(=O)(=O)c1ccc(C(=O)O)cc1,inactive,inactive,inactive,–,–,–,–,–,inactive
CC(C)(Oc1ccc(C2CCCc3ccccc32)cc1)C(=O)O (stereo not drawn),inactive,inactive,inactive,inactive,inactive,–,–,–,–
